# From PubChem BioAssay (Tox21)
# Unmarked numbers belong to inactive results. Inconclusive results are not listed. Where a call stands in place of a potency, no number is given. Activity calls are given as the source filed them. Unless noted, calls come from the whole dose curve; as a rule, active = well fitted curve in the direction sought with a large enough effect in the repeat runs; inconclusive = weak or mixed curves; inactive = no such curve, though single readings can be large; an effect the other way counts as inactive or inconclusive.
# Assays:
# [1] = qHTS assay to identify small molecule agonists of the estrogen receptor alpha (ER-alpha) signaling pathway in the presence of an antagonist - cell viability counter screen (AID 1259386);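 note: series mostly up to about 92 µM; cells exposed to compounds for 22 h at 37 °C before the viability read; nearly all actives have a fitted effect of over 30% in size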
# How it was run: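 Cells are starved of estrogens for 5 days in charcoal-stripped serum, seeded for 24hr and co-treated with ICI-182,780 (10.0nM final) and test compounds. After 22hr at 37C, viability is read as CellTiter-Fluor fluorescence.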
# [2] = target: Progesterone receptor (Homo sapiens) (UniProt P06401); test: qHTS assay to identify small molecule agonists of the progesterone receptor (PR) signaling pathway (AID 1346784; calls by dose curve; note: nearly all actives have a fitted effect of over 30% in size)
# How it was run: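 PR-UAS-bla HEK 293T cells (beta-lactamase reporter under UAS) in 2% charcoal-stripped FBS, dosed with 23 nL compound after 6 hr, incubated 16hr at 37C. LiveBLAzer B/G FRET substrate added, fluorescence read after 2 hours.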
# [3] = target: Progesterone receptor (Homo sapiens) (UniProt P06401); test: qHTS assay to identify small molecule antagonists of the progesterone receptor (PR) signaling pathway (AID 1346795; active = well fitted inhibition curve with a large enough effect in the signal ratio in the repeat runs, not every such curve was filed as active; the % refers to the signal ratio; note: potency is the fitted concentration of half-maximal effect)
# How it was run: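 PR-UAS-bla HEK293T cells with beta-lactamase reporter under UAS control, in 2% charcoal-stripped FBS, treated with compounds plus 1 nM promegestone (R5020, final) for 16 hr at 37C. Read-out: FRET beta-lactamase substrate fluorescence after 2 hr at room temperature.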
# [4] = qHTS assay to identify small molecule antagonists of the progesterone receptor (PR) signaling pathway - cell viability counter screen (AID 1346798); note: series mostly up to about 92 µM; nearly all actives have a fitted effect of over 50% in size
# How it was run: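 PR-UAS-bla HEK293T cells, 3,000/well in 2% charcoal-stripped FBS medium, dosed with compounds plus R5020 agonist and incubated 16 h at 37C. Viability then measured in the same wells by CellTiter-Glo luminescence after 30 min at RT.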
# [5] = qHTS assay to identify small molecule agonists of the progesterone receptor (PR) signaling pathway - cell viability counter screen (AID 1346799; calls by dose curve; note: nearly all actives have a fitted effect of over 45% in size)
# How it was run: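 Counter screen in the PR-UAS-bla HEK293T wells (2% charcoal-stripped FBS, 16 h compound exposure at 37 C) after the bla read. CellTiter-Glo added, 30 min at room temperature, luminescence read as cell viability.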
# [6] = qHTS assay to identify small molecule agonists of the TGF-beta/Smad signaling pathway (AID 1346859; active = well fitted activation curve with a large enough effect in the signal ratio in the repeat runs, not every such curve was filed as active; the % refers to the signal ratio; note: series mostly up to about 77 µM)
# How it was run: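 SBE-bla HEK293T cells plated overnight, then compound exposure for 5 h at 37 C. Beta-lactamase reporter read with LiveBLAzer B/G FRET substrate after 2 h at room temperature, fluorescence at 405 nm excitation, 460/530 nm emission.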
# [7] = target: Thyrotropin-releasing hormone receptor (Homo sapiens) (UniProt P34981); test: qHTS assay to identify small molecule antagonists of the thyrotropin-releasing hormone receptor (TRHR) signaling pathway (AID 1346877; active = well fitted inhibition curve with a large enough effect in the repeat runs, not every such curve was filed as active; note: series mostly up to about 51 µM)
# How it was run: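 Cells (TRHR-HEK293) are plated and kept 18 h at 37 °C/5% CO2. A calcium-sensitive dye is added for 2 h, compound follows for 5 min at room temperature, and TRH is then given at 1 nM final.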
# [8] = target: Thyrotropin-releasing hormone receptor (Homo sapiens) (UniProt P34981); test: qHTS assay to identify small molecule agonists of the thyrotropin-releasing hormone receptor (TRHR) signaling pathway (AID 1346891; calls by dose curve; note: series mostly up to about 58 µM)
# How it was run: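 HEK293 cells expressing TRHR plated 18 h at 37 C/5% CO2, calcium dye-loaded 2 h at 37 C, then compound added (agonist mode); kinetic calcium fluorescence read 3 min at 1 s intervals; 15 concentrations in triplicate.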
# [9] = Human pregnane X receptor (PXR) small molecule agonists, qHTS cell viability counter screen (AID 1346977); note: nearly all actives have a fitted effect of over 50% in size
# How it was run: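 PXR-Luc HepG2 cells (2,000/well, 5% charcoal-stripped FBS) preincubated 5 hr, then exposed to compounds 24 hr at 37 C. Viability read in the same wells by CellTiter-Fluor fluorescence, reagent added at 23 hr, 1 hr incubation.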
# [10] = Caspase-3/7 induction in HepG2 cells by small molecules, qHTS assay (AID 1346978); note: nearly all actives have a fitted effect of over 15% in size
# How it was run: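 Wild-type HepG2 cells, 2,000/well, settled 5 hr at 37 C and 5% CO2, then compound-treated for 17 hr; caspase-3/7 activity read by luminescent Caspase-Glo 3/7 after 30 min at room temperature.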
# [11] = Caspase-3/7 induction in CHO-K1 cells by small molecules, qHTS cell viability counter screen (AID 1346979); note: nearly all actives have a fitted effect of over 35% in size
# How it was run: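 Wild-type CHO-K1 cells (1,500/well) treated with compound after 5 h plating; after 16 h at 37C, viability read as CellTiter-Fluor fluorescence following 1 h reagent incubation, in the same wells as the caspase read.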
# [12] = Caspase-3/7 induction in CHO-K1 cells by small molecules, qHTS assay (AID 1346980); note: nearly all actives have a fitted effect of over 15% in size
# How it was run: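 Wild-type CHO-K1 cells exposed to compounds for 17hr at 37 C, 5% CO2. Caspase-3/7 activity then measured by Caspase-Glo 3/7 luminescence after 30min at room temperature.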
# [13] = Caspase-3/7 induction in HepG2 cells by small molecules, qHTS cell viability counter screen (AID 1346981); note: series mostly up to about 92 µM; nearly all actives have a fitted effect of over 30% in size
# How it was run: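 Steps: seed 2,000 HepG2 cells per well; incubate 5 hr at 37 C; pin-add compounds in DMSO; incubate 16 hr; add CellTiter-Fluor; after 1 hr at 37 C and 5% CO2, read fluorescence.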
# [14] = target: Nuclear receptor subfamily 1 group I member 2 (Homo sapiens) (UniProt O75469); test: Human pregnane X receptor (PXR) small molecule agonists, qHTS assay (AID 1346982); note: nearly all actives have a fitted effect of over 35% in size; note: potency is the fitted concentration of half-maximal effect
# How it was run: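 Agonist mode qHTS: PXR-Luc HepG2 cells plated 5 hr before DMSO-dissolved compounds were pinned in, cultured 24 hr at 37 C, 5% CO2; ONE-Glo luminescence readout.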
# [15] = qHTS assay to identify small molecule antagonists of the TGF-beta/Smad signaling pathway - cell viability counter screen (AID 1346824); note: nearly all actives have a fitted effect of over 50% in size
# How it was run: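 SBE-bla HEK 293T cells, incubated overnight, then compound plus 0.25 ng/mL TGF-beta1 (stock added) for 5 hr at 37 C. Viability was read in the same wells by CellTiter-Glo luminescence after 30 min at room temperature.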
# [16] = qHTS assay to identify small molecule agonists of the TGF-beta/Smad signaling pathway - cell viability counter screen (AID 1346829); note: top concentration of the series differs between compounds; nearly all actives have a fitted effect of over 45% in size
# How it was run: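 HEK 293T SBE-bla line, 5 hr compound exposure at 37 C, multiplexed CellTiter-Glo viability read by luminescence.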
# [17] = target: Nuclear receptor subfamily 1 group I member 2 (Homo sapiens) (UniProt O75469); test: CYP3A4 induction through human pregnane X receptor (PXR) by small molecules, qHTS assay (AID 1346984); note: nearly all actives have a fitted effect of over 40% in size; note: potency is the fitted concentration of half-maximal effect
# How it was run: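 Steps: seed DPX-2 cells, 5 hr at 37C; pin-transfer compounds; 24 hr at 37C; add Luciferin-IPA (3uM final), 3 hr at 37C; add One-Glo, 30 min RT; read luminescence.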
# [18] = target: Nuclear receptor subfamily 1 group I member 2 (Homo sapiens) (UniProt O75469); test: Human pregnane X receptor (PXR) activation by small molecules, qHTS assay (AID 1346985); note: nearly all actives have a fitted effect of over 40% in size; note: potency is the fitted concentration of half-maximal effect
# How it was run: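 DPX-2 cells (HepG2 co-transfected with a PXR response element and a CYP3A4-promoter luciferase construct) were seeded at 2,000 per well, rested 5 hr at 37C, then exposed to DMSO-dissolved compounds for 24 hr. Activation was read as luciferase luminescence.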
# [19] = target: Nuclear receptor subfamily 1 group I member 2 (Rattus norvegicus) (UniProt Q9R1A7); test: Rat pregnane X receptor (rPXR) activation by small molecules, qHTS assay (AID 1346983); conditions: rPXR luciferase reporter cells, One-Glo luminescence, 24 h; stronger effect = higher value; note: nearly all actives have a fitted effect of over 20% in size
# How it was run: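 Cell-based rPXR activation assay: rPXR cells, 2,000 per well, rested 5hr at 37 C, then exposed to compounds in DMSO for 24 hr at 37 C. Luciferase activity read by One-Glo luminescence after 30 min at room temperature.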
# Chain of Progesterone receptor (Homo sapiens) (P06401 whole entry, looked up): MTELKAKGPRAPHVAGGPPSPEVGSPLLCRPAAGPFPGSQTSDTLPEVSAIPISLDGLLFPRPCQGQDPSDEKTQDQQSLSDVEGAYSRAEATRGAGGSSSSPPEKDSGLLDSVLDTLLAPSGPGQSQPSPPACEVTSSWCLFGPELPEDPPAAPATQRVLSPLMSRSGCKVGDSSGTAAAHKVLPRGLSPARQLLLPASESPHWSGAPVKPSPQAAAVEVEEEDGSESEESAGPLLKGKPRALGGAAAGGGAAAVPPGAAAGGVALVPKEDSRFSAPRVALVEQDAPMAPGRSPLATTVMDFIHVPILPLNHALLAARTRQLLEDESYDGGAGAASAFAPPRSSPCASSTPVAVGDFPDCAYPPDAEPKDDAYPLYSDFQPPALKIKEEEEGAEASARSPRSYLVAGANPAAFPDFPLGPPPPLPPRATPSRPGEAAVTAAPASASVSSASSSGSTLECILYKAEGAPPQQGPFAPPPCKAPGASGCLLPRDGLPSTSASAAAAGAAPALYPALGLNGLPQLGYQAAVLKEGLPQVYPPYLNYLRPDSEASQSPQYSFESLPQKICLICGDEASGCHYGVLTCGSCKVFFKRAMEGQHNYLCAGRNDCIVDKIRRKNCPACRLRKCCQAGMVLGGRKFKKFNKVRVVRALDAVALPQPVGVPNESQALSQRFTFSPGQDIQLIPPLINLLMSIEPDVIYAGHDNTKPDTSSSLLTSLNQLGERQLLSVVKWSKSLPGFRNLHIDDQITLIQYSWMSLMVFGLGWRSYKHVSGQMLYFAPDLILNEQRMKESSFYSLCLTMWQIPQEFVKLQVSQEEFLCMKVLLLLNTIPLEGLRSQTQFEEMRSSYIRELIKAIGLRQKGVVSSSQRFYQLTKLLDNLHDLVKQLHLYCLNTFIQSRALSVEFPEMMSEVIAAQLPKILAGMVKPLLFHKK
# Chain of Thyrotropin-releasing hormone receptor (Homo sapiens) (P34981 whole entry, looked up): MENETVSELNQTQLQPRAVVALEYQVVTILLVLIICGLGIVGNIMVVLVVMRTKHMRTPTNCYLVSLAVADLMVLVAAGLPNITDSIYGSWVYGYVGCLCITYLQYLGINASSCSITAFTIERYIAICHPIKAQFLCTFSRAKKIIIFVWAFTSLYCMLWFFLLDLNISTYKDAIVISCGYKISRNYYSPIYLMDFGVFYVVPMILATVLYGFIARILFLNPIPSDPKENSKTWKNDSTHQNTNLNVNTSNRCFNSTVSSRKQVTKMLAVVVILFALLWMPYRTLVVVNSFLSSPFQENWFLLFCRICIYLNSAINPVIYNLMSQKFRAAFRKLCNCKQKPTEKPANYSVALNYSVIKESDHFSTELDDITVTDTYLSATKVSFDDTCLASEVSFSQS
# Chain of Nuclear receptor subfamily 1 group I member 2 (Homo sapiens) (O75469 whole entry, looked up): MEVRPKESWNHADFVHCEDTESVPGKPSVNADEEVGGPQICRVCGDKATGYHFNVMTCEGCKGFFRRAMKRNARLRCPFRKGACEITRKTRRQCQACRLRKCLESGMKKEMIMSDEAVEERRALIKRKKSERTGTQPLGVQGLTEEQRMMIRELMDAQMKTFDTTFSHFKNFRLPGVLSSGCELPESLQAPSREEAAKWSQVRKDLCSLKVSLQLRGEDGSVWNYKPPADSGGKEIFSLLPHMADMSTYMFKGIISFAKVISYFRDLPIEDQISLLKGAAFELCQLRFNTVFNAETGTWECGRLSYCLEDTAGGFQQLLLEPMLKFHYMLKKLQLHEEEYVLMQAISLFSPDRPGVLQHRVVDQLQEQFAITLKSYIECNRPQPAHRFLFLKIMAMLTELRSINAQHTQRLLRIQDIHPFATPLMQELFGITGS
# Chain of Nuclear receptor subfamily 1 group I member 2 (Rattus norvegicus) (Q9R1A7 whole entry, looked up): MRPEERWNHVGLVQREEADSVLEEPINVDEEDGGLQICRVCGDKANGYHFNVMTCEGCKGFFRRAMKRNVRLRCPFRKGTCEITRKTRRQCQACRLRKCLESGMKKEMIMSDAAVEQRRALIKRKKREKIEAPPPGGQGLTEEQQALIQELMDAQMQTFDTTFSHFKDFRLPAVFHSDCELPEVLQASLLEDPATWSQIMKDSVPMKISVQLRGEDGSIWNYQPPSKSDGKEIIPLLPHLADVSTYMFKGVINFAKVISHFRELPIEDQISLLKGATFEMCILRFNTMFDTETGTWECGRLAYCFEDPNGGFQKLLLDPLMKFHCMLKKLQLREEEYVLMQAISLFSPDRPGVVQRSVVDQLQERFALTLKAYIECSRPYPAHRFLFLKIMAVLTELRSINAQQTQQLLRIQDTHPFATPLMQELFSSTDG
Structure (SMILES),Potency [1],Potency [2],Potency [3],Potency [4],Potency [5],outcome [6],outcome [7],outcome [8],Potency [9],Potency [10],Potency [11],outcome [12],Potency [13],Potency [14],outcome [15],outcome [16],Potency [17],Potency [18],max activation [19] [%]
CCCCNC1CC(C)(C)NC(C)(C)C1,inactive,inactive,inactive,inactive,inactive,inactive,inactive,inactive,inactive,inactive,inactive,inactive,inactive,inactive,–,–,–,–,–
FC(F)(F)c1ccccc1-n1ccnc1,inactive,inactive,inactive,–,inactive,inactive,–,inactive,inactive,–,inactive,inactive,inactive,inactive,inactive,inactive,–,–,–
OCCN(CCO)c1cccc(Cl)c1,inactive,inactive,inactive,inactive,inactive,inactive,–,inactive,inactive,inactive,–,–,–,–,inactive,–,–,–,–
CC(C)CCCC(C)(C)O,inactive,inactive,inactive,inactive,inactive,inactive,–,–,inactive,inactive,inactive,inactive,inactive,inactive,inactive,inactive,–,–,–
CCCCCCOC(=O)CC,inactive,inactive,inactive,inactive,inactive,inactive,–,inactive,inactive,inactive,inactive,inactive,inactive,inactive,inactive,inactive,–,–,–
CC(C(=O)O)c1ccc2c(c1)CC(=O)c1ccccc1S2 (stereo not drawn),inactive,inactive,inactive,inactive,inactive,inactive,–,–,inactive,–,inactive,inactive,inactive,inactive,inactive,inactive,–,–,–
COc1ccc(S(=O)(=O)N2c3ccc(Cl)cc3[C@@](O)(c3ccccc3Cl)[C@H]2C(=O)N2CCC[C@@H]2C(N)=O)cc1OC,inactive,inactive,inactive,inactive,inactive,inactive,inactive,inactive,–,inactive,–,inactive,inactive,–,inactive,inactive,inactive,14.1 µM (active),–
CCCC/C=C/C=C\C=O,inactive,inactive,inactive,inactive,inactive,–,–,–,inactive,inactive,inactive,inactive,inactive,24.3 µM (active),inactive,inactive,–,–,–
CN=C(NC#N)Nc1ccc(C2=NNC(=O)CC2C)cc1 (stereo not drawn),inactive,inactive,inactive,inactive,inactive,inactive,–,–,inactive,inactive,–,inactive,inactive,inactive,inactive,inactive,–,–,–
COc1cc(NS(=O)(=O)c2ccc(N)cc2)nc(OC)n1,inactive,inactive,inactive,inactive,–,inactive,inactive,inactive,inactive,inactive,inactive,inactive,inactive,–,inactive,–,inactive,inactive,–
CC1(CO)CN(c2ccccc2)NC1=O (stereo not drawn),inactive,inactive,inactive,inactive,inactive,inactive,inactive,inactive,inactive,inactive,–,inactive,inactive,61.1 µM (active),–,–,–,–,–
Nc1nnc(-c2cccc(Cl)c2Cl)c(N)n1,inactive,inactive,inactive,inactive,inactive,inactive,inactive,inactive,inactive,–,inactive,–,inactive,–,inactive,–,–,–,–
Cc1ccc(C=O)cc1C,inactive,inactive,inactive,inactive,inactive,inactive,inactive,inactive,–,inactive,inactive,–,inactive,inactive,inactive,inactive,–,–,–
COc1ccc(-c2cc(=O)c3c(O)cc(O[C@@H]4O[C@H](CO[C@@H]5O[C@@H](C)[C@H](O)[C@@H](O)[C@H]5O)[C@@H](O)[C@H](O)[C@H]4O)cc3o2)cc1O,inactive,inactive,inactive,inactive,inactive,inactive,inactive,inactive,inactive,–,inactive,inactive,inactive,–,inactive,–,12.6 µM (active),inactive,-2.2
CCCCCCOc1ccccc1C(N)=O,inactive,inactive,7.5 µM (active),–,–,inactive,–,–,–,inactive,–,–,inactive,–,–,inactive,–,–,–
CN(C)c1ccc(C=O)cc1,inactive,inactive,inactive,inactive,inactive,inactive,–,inactive,inactive,inactive,inactive,inactive,inactive,–,inactive,inactive,–,–,–
CCCN1C[C@H](CSC)C[C@@H]2c3cccc4[nH]cc(c34)C[C@H]21,inactive,inactive,inactive,inactive,inactive,–,–,inactive,–,inactive,inactive,inactive,inactive,–,inactive,inactive,–,–,–
